Experimental data from publication PMC7862700, “An all-to-all approach to the identification of sequence-specific readers for epigenetic DNA modifications on cytosine”.

Columns and labels:
Test in all cases: DAPPL (digital affinity profiling via proximity ligation, sequencing); 10 mM Tris-HCl pH 7.5, 50 mM NaCl, 1 mM DTT, 4% glycerol, room temperature, 30 min; GST-TFs on glutathione beads, 16-mer random dsDNA library, 0.1% formaldehyde crosslink after washing; high values mean tight binding
FEV = target: T1, FEV (Homo sapiens, UniProt Q99581 1-238); conditions: protein: recombinant; tags: N-terminal GST; dsDNA, one strand shown
T1 sequence: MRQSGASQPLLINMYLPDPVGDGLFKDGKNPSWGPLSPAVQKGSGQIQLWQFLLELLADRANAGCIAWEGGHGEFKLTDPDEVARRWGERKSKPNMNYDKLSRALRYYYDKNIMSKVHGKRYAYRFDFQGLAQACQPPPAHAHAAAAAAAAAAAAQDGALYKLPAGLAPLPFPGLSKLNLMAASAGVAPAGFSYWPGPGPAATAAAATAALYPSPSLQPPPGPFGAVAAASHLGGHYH
In short: (§1)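 Human transcription factors were made in yeast as GST fusions, captured on glutathione beads and barcoded with DNA. With a tag-only sample included, the pool was incubated with 200 nmole of a random double-stranded 16-mer DNA library in Tris/NaCl/DTT/glycerol buffer at room temperature for 30 min, then crosslinked with 0.1% formaldehyde after washing, ligated by proximity, amplified and sequenced. For binding signal, each hexamer's read frequency for a factor is divided by its frequency for the tag-only sample.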

ETV5 = ETV5 (Homo sapiens, UniProt P41161 1-510); conditions: protein: recombinant; tags: N-terminal GST; dsDNA, one strand shown
Sequence of ETV5 (P41161 whole entry): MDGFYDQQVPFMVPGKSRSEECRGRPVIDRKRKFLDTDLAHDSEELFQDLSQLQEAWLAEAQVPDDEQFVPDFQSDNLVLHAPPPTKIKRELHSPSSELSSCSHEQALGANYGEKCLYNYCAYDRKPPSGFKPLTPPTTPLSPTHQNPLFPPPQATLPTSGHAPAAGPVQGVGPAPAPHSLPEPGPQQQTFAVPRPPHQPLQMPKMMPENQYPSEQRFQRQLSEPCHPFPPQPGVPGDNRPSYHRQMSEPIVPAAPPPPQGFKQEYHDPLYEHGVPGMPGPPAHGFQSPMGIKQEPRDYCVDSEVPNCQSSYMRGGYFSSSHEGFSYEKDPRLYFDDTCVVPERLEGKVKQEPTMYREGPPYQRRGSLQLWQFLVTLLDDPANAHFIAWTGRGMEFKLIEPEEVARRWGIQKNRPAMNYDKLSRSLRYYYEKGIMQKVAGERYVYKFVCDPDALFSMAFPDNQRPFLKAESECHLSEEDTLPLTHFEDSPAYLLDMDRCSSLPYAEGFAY
In short: as §1

HSF1 = HSF1 (Homo sapiens, UniProt Q00613 1-529); conditions: protein: recombinant; tags: N-terminal GST; chain copies: 3; dsDNA, one strand shown
Sequence of HSF1 (Q00613 whole entry): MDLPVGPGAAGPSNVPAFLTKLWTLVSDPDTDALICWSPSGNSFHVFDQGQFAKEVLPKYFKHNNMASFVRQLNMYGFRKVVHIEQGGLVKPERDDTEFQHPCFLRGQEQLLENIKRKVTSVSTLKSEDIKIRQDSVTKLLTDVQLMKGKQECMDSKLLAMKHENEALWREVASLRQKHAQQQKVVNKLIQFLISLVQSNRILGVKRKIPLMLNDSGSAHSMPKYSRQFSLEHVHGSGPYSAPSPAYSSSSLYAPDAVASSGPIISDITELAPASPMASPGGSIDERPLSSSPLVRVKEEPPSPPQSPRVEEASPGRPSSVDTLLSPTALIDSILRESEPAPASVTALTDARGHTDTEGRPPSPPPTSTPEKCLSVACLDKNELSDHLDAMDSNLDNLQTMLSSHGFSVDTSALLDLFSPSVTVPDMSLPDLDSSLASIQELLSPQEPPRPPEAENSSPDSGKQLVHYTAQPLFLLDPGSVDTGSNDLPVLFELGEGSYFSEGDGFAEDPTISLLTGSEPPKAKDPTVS
In short: as §1

SPIC = target: T2, SPIC (Homo sapiens, UniProt Q8N5J4 1-248); conditions: protein: recombinant; tags: N-terminal GST; dsDNA, one strand shown
T2 sequence: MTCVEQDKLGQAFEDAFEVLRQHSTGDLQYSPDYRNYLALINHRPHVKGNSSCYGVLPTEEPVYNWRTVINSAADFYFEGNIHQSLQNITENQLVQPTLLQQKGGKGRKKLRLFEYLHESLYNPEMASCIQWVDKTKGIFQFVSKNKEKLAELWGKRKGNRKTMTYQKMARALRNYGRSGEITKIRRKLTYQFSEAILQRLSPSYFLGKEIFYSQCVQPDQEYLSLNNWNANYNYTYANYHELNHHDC
In short: as §1

ELF4 = ELF4 (Homo sapiens, UniProt Q99607 1-663); conditions: protein: recombinant; tags: N-terminal GST; dsDNA, one strand shown
Sequence of ELF4 (Q99607 whole entry): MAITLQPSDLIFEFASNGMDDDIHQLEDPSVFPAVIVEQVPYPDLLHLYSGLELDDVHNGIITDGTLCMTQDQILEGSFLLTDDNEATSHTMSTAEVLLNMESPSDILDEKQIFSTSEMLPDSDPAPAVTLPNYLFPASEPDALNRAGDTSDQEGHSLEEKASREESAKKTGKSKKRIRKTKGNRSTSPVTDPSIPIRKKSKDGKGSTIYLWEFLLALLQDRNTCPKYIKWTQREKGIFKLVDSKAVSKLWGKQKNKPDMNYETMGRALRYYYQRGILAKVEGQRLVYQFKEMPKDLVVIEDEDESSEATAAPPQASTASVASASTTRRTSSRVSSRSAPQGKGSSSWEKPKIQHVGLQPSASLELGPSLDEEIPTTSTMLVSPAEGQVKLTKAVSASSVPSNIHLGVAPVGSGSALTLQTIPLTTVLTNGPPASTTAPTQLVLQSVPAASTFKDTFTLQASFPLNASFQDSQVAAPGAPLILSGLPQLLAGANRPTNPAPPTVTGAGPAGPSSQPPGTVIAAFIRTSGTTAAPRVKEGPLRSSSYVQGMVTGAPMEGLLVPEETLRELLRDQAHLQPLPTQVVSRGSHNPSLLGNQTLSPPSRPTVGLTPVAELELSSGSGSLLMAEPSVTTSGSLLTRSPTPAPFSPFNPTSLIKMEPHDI
In short: as §1

ELK4 = target: T3, ELK4 (Homo sapiens, UniProt P28324-2 1-405); conditions: protein: recombinant; tags: N-terminal GST; dsDNA, one strand shown
T3 sequence: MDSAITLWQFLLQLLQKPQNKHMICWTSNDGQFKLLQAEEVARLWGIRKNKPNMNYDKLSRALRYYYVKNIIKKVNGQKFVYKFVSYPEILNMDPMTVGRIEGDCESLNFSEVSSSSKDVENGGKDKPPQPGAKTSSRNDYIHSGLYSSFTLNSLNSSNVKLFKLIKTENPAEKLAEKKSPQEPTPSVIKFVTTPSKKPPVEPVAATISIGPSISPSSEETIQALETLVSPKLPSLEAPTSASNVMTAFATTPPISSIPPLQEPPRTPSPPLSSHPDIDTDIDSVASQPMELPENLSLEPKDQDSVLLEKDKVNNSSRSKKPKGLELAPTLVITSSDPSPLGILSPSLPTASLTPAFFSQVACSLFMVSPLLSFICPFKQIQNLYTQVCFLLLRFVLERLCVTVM
In short: as §1

ETV2 = target: T4, ETV2 (Homo sapiens, UniProt O00321 1-342); conditions: protein: recombinant; tags: N-terminal GST; dsDNA, one strand shown
T4 sequence: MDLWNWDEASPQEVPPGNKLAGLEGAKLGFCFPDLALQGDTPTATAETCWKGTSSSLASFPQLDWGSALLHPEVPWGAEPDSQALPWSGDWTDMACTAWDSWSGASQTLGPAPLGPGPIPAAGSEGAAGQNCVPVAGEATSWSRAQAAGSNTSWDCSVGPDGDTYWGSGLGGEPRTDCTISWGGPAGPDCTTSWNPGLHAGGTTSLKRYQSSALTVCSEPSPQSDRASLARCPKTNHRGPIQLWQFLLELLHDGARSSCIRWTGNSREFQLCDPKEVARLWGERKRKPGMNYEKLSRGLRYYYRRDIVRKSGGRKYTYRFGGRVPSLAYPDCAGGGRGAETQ
In short: as §1

ELF3 = target: T5, ELF3 (Homo sapiens, UniProt P78545 1-371); conditions: protein: recombinant; tags: N-terminal GST; dsDNA, one strand shown
T5 sequence: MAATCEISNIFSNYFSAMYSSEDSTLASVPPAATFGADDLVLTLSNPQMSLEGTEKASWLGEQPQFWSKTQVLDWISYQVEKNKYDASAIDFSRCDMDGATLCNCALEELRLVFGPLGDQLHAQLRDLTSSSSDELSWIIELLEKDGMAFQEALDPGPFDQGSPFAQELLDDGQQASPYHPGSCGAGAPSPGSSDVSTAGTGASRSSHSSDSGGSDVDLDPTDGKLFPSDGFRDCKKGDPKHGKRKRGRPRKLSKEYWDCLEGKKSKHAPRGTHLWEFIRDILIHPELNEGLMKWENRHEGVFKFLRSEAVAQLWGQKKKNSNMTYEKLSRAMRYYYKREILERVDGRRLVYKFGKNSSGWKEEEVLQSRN
In short: as §1

CRX = CRX (Homo sapiens, UniProt O43186 1-299); conditions: protein: recombinant; tags: N-terminal GST; dsDNA, one strand shown
Sequence of CRX (O43186 whole entry): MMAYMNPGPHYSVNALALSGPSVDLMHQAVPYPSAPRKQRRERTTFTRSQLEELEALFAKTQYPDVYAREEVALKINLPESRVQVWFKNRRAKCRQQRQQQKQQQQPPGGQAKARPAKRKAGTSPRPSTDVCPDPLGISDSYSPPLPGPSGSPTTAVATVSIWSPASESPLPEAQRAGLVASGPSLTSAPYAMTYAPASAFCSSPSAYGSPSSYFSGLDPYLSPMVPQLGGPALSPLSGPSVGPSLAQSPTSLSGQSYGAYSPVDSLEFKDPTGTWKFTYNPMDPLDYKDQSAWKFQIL
In short: as §1

ETV1 = ETV1 (Homo sapiens, UniProt P50549 1-477); conditions: protein: recombinant; tags: N-terminal GST; dsDNA, one strand shown
Sequence of ETV1 (P50549 whole entry): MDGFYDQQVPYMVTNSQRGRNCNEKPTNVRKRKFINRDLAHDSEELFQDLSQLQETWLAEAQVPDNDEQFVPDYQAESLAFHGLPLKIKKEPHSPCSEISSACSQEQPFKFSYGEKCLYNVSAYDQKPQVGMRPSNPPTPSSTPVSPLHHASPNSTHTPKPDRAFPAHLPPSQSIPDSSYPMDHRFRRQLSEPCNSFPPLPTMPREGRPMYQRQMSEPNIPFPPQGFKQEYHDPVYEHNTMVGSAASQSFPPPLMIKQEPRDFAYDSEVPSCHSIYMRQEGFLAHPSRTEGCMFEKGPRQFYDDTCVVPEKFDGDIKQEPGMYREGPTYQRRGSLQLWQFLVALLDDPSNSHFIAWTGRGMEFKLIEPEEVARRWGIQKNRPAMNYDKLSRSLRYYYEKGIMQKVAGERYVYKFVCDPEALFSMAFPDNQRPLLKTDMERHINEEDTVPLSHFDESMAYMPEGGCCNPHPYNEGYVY
In short: as §1

ERF = target: T6, ERF (Homo sapiens, UniProt P50548 1-548); conditions: protein: recombinant; tags: N-terminal GST; dsDNA, one strand shown
T6 sequence: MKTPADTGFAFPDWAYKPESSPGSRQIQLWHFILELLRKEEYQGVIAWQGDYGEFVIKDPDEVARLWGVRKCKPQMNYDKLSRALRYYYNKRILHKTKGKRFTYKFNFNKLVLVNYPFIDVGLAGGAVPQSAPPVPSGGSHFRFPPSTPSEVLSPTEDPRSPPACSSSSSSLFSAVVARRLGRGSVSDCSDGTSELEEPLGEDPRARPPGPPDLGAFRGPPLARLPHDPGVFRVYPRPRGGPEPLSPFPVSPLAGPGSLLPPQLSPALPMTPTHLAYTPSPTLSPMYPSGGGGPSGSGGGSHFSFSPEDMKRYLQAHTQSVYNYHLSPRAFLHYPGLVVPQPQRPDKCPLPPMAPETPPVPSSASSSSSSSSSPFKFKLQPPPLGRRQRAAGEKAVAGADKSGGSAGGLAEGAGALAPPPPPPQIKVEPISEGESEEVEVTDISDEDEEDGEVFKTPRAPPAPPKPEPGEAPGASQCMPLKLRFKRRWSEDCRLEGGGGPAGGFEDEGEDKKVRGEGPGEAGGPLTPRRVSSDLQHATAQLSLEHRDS
In short: as §1

ETV3L = target: T7, ETV3L (Homo sapiens, UniProt Q6ZN32 1-361); conditions: protein: recombinant; tags: N-terminal GST; dsDNA, one strand shown
T7 sequence: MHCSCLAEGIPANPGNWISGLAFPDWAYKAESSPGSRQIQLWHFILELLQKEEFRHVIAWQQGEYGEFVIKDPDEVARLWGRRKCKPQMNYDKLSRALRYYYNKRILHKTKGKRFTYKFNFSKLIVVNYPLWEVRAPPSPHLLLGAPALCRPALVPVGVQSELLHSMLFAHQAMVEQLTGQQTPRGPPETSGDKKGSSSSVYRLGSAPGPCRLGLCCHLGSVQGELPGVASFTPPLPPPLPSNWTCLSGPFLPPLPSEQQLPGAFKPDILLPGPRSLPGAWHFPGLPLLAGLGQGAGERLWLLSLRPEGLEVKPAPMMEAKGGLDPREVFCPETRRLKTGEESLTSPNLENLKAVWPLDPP
In short: as §1

ETS2 = target: T8, ETS2 (Homo sapiens, UniProt P15036 1-469); conditions: protein: recombinant; tags: N-terminal GST; dsDNA, one strand shown
T8 sequence: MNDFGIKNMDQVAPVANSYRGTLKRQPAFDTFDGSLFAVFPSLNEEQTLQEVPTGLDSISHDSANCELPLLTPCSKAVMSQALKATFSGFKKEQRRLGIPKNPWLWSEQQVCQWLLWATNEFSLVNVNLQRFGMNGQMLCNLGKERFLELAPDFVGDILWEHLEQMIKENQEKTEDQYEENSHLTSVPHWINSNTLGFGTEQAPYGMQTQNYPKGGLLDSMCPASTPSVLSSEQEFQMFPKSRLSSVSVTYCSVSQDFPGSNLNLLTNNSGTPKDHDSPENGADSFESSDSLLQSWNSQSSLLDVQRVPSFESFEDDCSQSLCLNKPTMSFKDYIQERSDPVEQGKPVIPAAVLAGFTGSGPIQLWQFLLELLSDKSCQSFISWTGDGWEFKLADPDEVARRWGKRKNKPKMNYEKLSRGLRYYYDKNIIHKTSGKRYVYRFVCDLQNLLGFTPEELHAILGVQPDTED
In short: as §1

SPDEF = target: T9, SPDEF (Homo sapiens, UniProt O95238 1-335); conditions: protein: recombinant; tags: N-terminal GST; dsDNA, one strand shown
T9 sequence: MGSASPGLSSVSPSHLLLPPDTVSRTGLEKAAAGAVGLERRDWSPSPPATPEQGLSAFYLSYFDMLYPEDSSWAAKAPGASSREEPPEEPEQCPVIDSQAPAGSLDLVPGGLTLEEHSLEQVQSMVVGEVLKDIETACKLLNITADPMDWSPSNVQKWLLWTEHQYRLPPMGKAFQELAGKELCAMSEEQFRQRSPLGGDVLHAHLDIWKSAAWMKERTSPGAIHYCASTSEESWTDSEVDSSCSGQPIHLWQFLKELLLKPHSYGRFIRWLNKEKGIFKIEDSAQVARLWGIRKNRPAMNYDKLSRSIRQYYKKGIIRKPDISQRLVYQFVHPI
In short: as §1

ETV7 = target: T10, ETV7 (Homo sapiens, UniProt Q9Y603 1-341); conditions: protein: recombinant; tags: N-terminal GST; dsDNA, one strand shown
T10 sequence: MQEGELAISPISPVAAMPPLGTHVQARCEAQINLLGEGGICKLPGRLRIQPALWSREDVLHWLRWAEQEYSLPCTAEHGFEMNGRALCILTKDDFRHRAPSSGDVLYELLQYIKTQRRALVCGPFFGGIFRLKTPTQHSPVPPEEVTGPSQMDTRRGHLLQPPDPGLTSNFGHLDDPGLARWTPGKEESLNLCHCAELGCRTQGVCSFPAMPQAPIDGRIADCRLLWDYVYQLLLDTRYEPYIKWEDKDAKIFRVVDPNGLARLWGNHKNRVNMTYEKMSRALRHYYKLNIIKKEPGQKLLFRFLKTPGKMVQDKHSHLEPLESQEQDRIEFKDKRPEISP
In short: as §1

ELF5 = target: T11, ELF5 (Homo sapiens, UniProt Q9UKW6-2 1-255); conditions: protein: recombinant; tags: N-terminal GST; dsDNA, one strand shown
T11 sequence: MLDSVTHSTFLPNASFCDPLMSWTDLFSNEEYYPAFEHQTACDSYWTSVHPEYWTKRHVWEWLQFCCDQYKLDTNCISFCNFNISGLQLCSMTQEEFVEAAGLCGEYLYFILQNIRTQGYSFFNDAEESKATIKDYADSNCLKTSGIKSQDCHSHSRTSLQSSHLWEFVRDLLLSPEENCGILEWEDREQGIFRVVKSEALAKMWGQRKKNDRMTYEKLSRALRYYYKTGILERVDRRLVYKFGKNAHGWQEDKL
In short: as §1

ETV3 = target: T12, ETV3 (Homo sapiens, UniProt P41162-2 1-143); conditions: protein: recombinant; tags: N-terminal GST; dsDNA, one strand shown
T12 sequence: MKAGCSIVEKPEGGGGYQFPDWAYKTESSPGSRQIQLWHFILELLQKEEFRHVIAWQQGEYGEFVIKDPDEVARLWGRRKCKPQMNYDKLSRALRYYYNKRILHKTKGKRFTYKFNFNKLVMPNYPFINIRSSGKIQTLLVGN
In short: as §1

ETV6 = ETV6 (Homo sapiens, UniProt P41212 1-452); conditions: protein: recombinant; tags: N-terminal GST; dsDNA, one strand shown
Sequence of ETV6 (P41212 whole entry): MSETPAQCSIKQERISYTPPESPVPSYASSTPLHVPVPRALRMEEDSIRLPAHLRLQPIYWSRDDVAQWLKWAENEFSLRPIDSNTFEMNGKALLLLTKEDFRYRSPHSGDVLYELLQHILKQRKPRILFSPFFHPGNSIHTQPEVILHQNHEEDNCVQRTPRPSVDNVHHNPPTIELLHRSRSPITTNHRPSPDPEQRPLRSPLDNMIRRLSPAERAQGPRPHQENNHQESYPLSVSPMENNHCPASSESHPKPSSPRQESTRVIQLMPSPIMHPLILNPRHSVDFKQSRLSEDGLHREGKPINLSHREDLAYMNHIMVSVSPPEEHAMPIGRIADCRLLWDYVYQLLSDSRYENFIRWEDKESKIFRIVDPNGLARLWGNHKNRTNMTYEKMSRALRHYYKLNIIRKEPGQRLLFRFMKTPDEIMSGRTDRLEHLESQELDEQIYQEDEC
In short: as §1

For CTTTGT, the binding signal (FEV) was 1.28 fold enrichment (6-mer frequency, TF over GST control), the binding signal (ETV5) was 1.3 fold enrichment (6-mer frequency, TF over GST control) and the binding signal (HSF1) was 1.22 fold enrichment (6-mer frequency, TF over GST control). For the same sequence, the binding signal (SPIC) was 1.21 fold enrichment (6-mer frequency, TF over GST control), the binding signal (ELF4) was 1.29 fold enrichment (6-mer frequency, TF over GST control) and the binding signal (ELK4) was 1.43 fold enrichment (6-mer frequency, TF over GST control). The binding signal (ETV2) was 1.03 fold enrichment (6-mer frequency, TF over GST control), the binding signal (ELF3) was 1.23 fold enrichment (6-mer frequency, TF over GST control) and the binding signal (CRX) was 1.38 fold enrichment (6-mer frequency, TF over GST control). For the same sequence, the binding signal (ETV1) was 1.25 fold enrichment (6-mer frequency, TF over GST control), the binding signal (ERF) was 1.3 fold enrichment (6-mer frequency, TF over GST control) and the binding signal (ETV3L) was 1.41 fold enrichment (6-mer frequency, TF over GST control). For the same sequence, the binding signal (ETS2) was 1.24 fold enrichment (6-mer frequency, TF over GST control), the binding signal (SPDEF) was 1.21 fold enrichment (6-mer frequency, TF over GST control) and the binding signal (ETV7) was 1.36 fold enrichment (6-mer frequency, TF over GST control). The binding signal (ELF5) was 1.24 fold enrichment (6-mer frequency, TF over GST control), the binding signal (ETV3) was 1.32 fold enrichment (6-mer frequency, TF over GST control) and the binding signal (ETV6) was 1.31 fold enrichment (6-mer frequency, TF over GST control).
